Reference: PubChem BioAssay (NCI)
The panel holds about 83,000 compounds, 20% with a hit somewhere; the sample as a whole holds those more often.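 48-hour exposure, single concentration, 96-well plates; percent growth endpoint where 0 means no net growth. Active: below 10.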 Values without a mark were called inactive. Active and inactive are the calls of the source.

Legend:
Test in all cases: NCI-60 one-dose screen, 48 h (100 = growth as untreated, 0 = no growth, -100 = all killed)
Conditions in all cases: 10 µM unless noted
BT-549 breast = test system: BT-549 breast
MDA-MB-435 melanoma = test system: MDA-MB-435 melanoma
SW-620 colon = test system: SW-620 colon
MCF7 breast = test system: MCF7 breast
HCT-116 colon = test system: HCT-116 colon
HCC-2998 colon = test system: HCC-2998 colon
KM12 colon = test system: KM12 colon

Structure (SMILES)	growth (BT-549 breast)	growth (MDA-MB-435 melanoma)	growth (SW-620 colon)	growth (MCF7 breast)	growth (HCT-116 colon)	growth (HCC-2998 colon)	growth (KM12 colon)
Cc1ccc(CS/C(=C\c2ccc([N+](=O)[O-])cc2)C(=O)c2ccc(F)cc2)cc1	75.8%	33.5%	-11.5% (active)	-4.97% (active)	-53.1% (active)	83.7%	13.2%
COc1ccc2c(c1)Oc1nc(N)c(C#N)c(N)c1C2Sc1ccc(O)cc1 (centres undefined)	92.4%	99.5%	68.6%	33.6%	89.6%	98.5%	97.9%
Cc1ccc(C2CC(c3ccc(Nc4nc(NCCO)nc(NCCO)n4)cc3)=NN2c2ccc(Cl)cc2)cc1 (centres undefined)	79%	61.5%	80.4%	27.6%	41.2%	64.1%	52.4%
COc1ccc2oc(=O)cc(-c3c(C#N)c(N)n4nc(N)c(C#N)c4c3C#N)c2c1	89.3%	113%	98%	105%	108%	96.6%	99%
COc1cc(C)ccc1Oc1nc(Nc2ccc(N3CCOCC3)cc2)ncc1N=Cc1cc(C(F)(F)F)cc(C(F)(F)F)c1	89.4%	65.1%	80.5%	46.4%	47.6%	91.6%	55.3%
C[C@H]1[C@H](C)CC[C@]2(C(=O)OCCCC[P+](c3ccccc3)(c3ccccc3)c3ccccc3)CC[C@]3(C)C(=CC[C@@H]4[C@@]5(C)CC[C@H](OC(=O)C(Cl)Cl)C(C)(C)[C@@H]5CC[C@]43C)[C@H]12	-87.1% (active)	-91.4% (active)	-71.3% (active)	-38.1% (active)	-89.2% (active)	-84.8% (active)	-85.7% (active)
O=C1C(=O)c2c(nc3ccc(C(F)(F)F)cn23)-c2ccccc21	-85.2% (active)	-84.4% (active)	-60.4% (active)	-55.5% (active)	-74.9% (active)	-90.4% (active)	-61.7% (active)
CCCn1c2cc(OCc3cn(-c4ccc(Cl)cc4)nn3)ccc2c2ccnc(C)c21	87.2%	101%	74.8%	73.3%	41.6%	92.7%	74.1%
Cc1cc(C)nc(NS(=O)(=O)c2ccc(Nc3ccc4c5c(n(CCCN(C)C)c(=O)c4c3)-c3ccccc3C5=O)cc2)n1	91.8%	98.8%	54.2%	30.6%	56.4%	73.6%	71.6%
CC1(C)CC[C@]2(c3nnc(-c4ccncc4)o3)CC[C@]3(C)C(=CC[C@@H]4[C@@]5(C)CCC(=O)C(C)(C)[C@@H]5CC[C@]43C)[C@@H]2C1	80.3%	79.6%	85.2%	64.6%	61.3%	94.8%	93.8%
Nc1c(C(=O)Nc2ccccn2)sc2nc3c(cc12)CCCCCC3	31%	-57.5% (active)	19%	15.6%	7.24% (active)	48.9%	14.4%
COC(=O)c1ccc2c(c1)NC(=O)[C@@H]1CCCN21	87.2%	100%	96.8%	73.9%	93.8%	109%	101%
COc1ccc(/C(=N\O)c2cc(C)c(OC)c(C)c2)cc1O	19.3%	-23.8% (active)	31%	19.1%	6.63% (active)	26.2%	14.8%
Cc1cc(C)cc(Nc2nccc(-c3c(-c4ccc(F)cc4)ncn3C3CCNCC3)n2)c1	17.7%	-78.8% (active)	-28% (active)	-8.14% (active)	-98.8% (active)	-60.2% (active)	11.8%
COCCOCCOCc1n(Cc2ccc3ccccc3n2)c2ccccc2[n+]1Cc1ccc2ccccc2n1	9.81% (active)	11%	36.2%	9.35% (active)	18.9%	23.2%	12%
COc1ccc(Cc2nc(C#N)c(N3CCN(c4ccc(F)cc4)CC3)o2)cc1	94.5%	84.6%	97.7%	79.7%	78.2%	93.8%	78.8%
CCCCCCC/C=C/[C@H]1O[C@]23C(=O)C[C@@]4(C[C@@H](OC5OC(CO)C(O)C(O)C5O)C[C@@H]4[C@H]2C=C1C)OC3=O (some centres undefined)	-0.665% (active)	3.95% (active)	9.92% (active)	14.4%	1.7% (active)	31.3%	28.6%
